Compound activity deposited in PubChem BioAssay by National Center for Advancing Translational Sciences (NCATS).
TDP1 cell CPT = growth inhibition of DT40 Tdp1-/-;hTDP1 cells with camptothecin (screen for TDP1 inhibitors) | chicken DT40 Tdp1-/-;hTDP1 cells + 20 nM CPT, ATP luminescence, 48 h | Potency, µM (highest dose often 46.2 µM), inactives show top-dose activity change, negative = growth inhibition, hits mostly inhibitors | actives 12% (n = 420,000) | AID 686979; further: potency means the concentration at half of the fitted maximal effect; nearly all actives have a fitted effect of over 55% in size
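Cell growth measured by CellTiter-Glo luminescence after a minimum 48 h, 37 C compound exposure with 20 nM CPT in Tdp1-knockout DT40 cells stably expressing hTDP1, seeded 400/well; qHTS titration format.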
DT40 TDP1 no CPT = qHTS for Inhibitors of human tyrosyl-DNA phosphodiesterase 1 (TDP1): qHTS in cells in absence of CPT; DT40 Tdp1-/- hTDP1 cells, no CPT, ATP luminescence, 48 h; Potency, µM (series often up to 46.2 µM), without a hit: top-dose activity change, negative = growth inhibition, actives largely listed as inhibitors; actives 15% (n = 420,000); AID 686978, 2013; further: potency means the concentration at half of the fitted maximal effect; nearly all actives have a fitted effect of over 55% in size
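Readout: luminescence from CellTiter-Glo after 30 min in the dark at RT. Cells: DT40 Tdp1-/- with stable hTDP1, 400/well. Exposure: compounds alone, ≥48 hr, 37 °C.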
HT1080 IDH1KD tx = HT-1080 IDH1 knockdown cell toxicity (counter line); HT-1080 IDH1 knockdown viability, ATP luminescence, 48 h; Potency, µM (highest dose often 46.1 µM), for the others: top-dose activity, negative = toxicity, hits mostly cytotoxic; actives 2% (n = 360,000); AID 686971;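 further: potency means the concentration at half of the fitted maximal effect; 0% = DMSO wells and -100% = cell-free medium wells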
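HT-1080-IDH1KD cells (IDH1 knocked down), 750/well in RPMI with 5% FBS, treated with compound 48 h at 37 degrees C. Viability by CellTiter-Glo luminescence, normalised to DMSO and no-cell wells; concentration-response curves classed.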
ELG1 repair inh = ELG1-dependent DNA repair inhibition; actives 2.3% (n = 330,000); HEK293T ELG1-luciferase reporter, luminescence, 16 h; DNA damage induced by 5-fluorouridine; Potency, µM (highest dose often 46.1 µM), for inactives: at the top dose activity change, negative = inhibition, usual class: inhibitors; further: potency means the concentration at half of the fitted maximal effect; nearly all actives have a fitted effect of over 55% in size
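Luminescence from the luciferase reporter, measured 30 min after ONE-Glo reagent at room temperature, was the read-out. Beforehand, 2,000 cells per well were exposed for 16 hr at 37 °C to 5-fluorouridine together with compound or vehicle.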
HT1080NT lethal = kills 2HG-producing HT-1080-NT fibrosarcoma cells. HT-1080-NT fibrosarcoma viability, CellTiter-Glo ATP luminescence, 48 h. Potency, µM (titrated, usually from 46.1 µM), inactives show at the highest dose activity, negative = less viability, usual class: cytotoxic. actives 1.6% (n = 360,000);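 further: NT is the 2HG producing partner of a matched IDH1 knockdown line; potency means the concentration at half of the fitted maximal effect; 0% = DMSO-treated cells and -100% = media-only wells without cells; nearly all actives have a fitted effect of over 55% in size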
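Fibrosarcoma NT cells, 750 per well in 5% FBS RPMI, were exposed to compound for 48 hours. Viability: CellTiter-Glo luminescence.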
IL-1B inflam inh = inhibitors of inflammasome signaling (IL-1 beta secretion); THP-1 LPS/ATP IL-1B secretion, AlphaLISA, 16 h; active compounds read low; activity change, % at 57.5 µM; actives 4.7% (n = 360,000); in the data active means activity change below about -50%; inconclusive means mostly about -30% to -49%
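THP-1 cells pretreated 1 hr with compounds (up to 57.5 uM final), then stimulated with LPS (250 ng/mL final) plus ATP (1.25 mM final); secreted IL-1B measured by AlphaLISA after 16 hr, decreased signal indicating inhibition.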
* hit, by the source's call; ? = inconclusive; nt = no result given; ! = not confirmed by another sample; [ ] = remark or other dose. The list is not random: actives were taken first. Their share in the collection is about 19%. Unless noted, the call rests on the fitted dose curve; in most records, active means well fitted curve in the direction sought with a large enough effect; inconclusive means small, poorly fitted or top-dose-only effect, or another doubt; inactive means no such curve, though single readings can be large; an effect the other way counts as inactive or inconclusive. Unless noted, on the % scale 0 is the no-effect control and ±100 the full control effect.

SMILES	TDP1 cell CPT	DT40 TDP1 no CPT	HT1080 IDH1KD tx	ELG1 repair inh	HT1080NT lethal	IL-1B inflam inh
COc1ccc(-c2nc3cnc(N4CCN(C)CC4)nc3n(CCc3ccccc3)c2=O)cc1	1%	-2%	nt	nt	nt	nt
Cc1cc2c(cc1C)-n1nnnc1C(N(Cc1ccccc1)Cc1ccccc1)C(=O)N2 (stereo not drawn)	?	21µM*	-26%	nt	-24%	-18
CC1=C(C(=O)N(C(C)C)C(C)C)CC(CC(=O)NCc2cccc3ccccc23)C(=O)N1CCC1=CCCCC1 (stereo not drawn)	?	?	?	nt	?	-80*
COc1ccc(C(=O)NC(=S)NNC(=O)c2cnccn2)cc1	21µM*	21µM*	2.9µM*	?	?	23
CCn1c(=O)c2[nH]c(SC)nc2n(CC)c1=O	3%	-8%	-6%	nt	0%	12
CCCOc1ccc(CNC(=O)C2CCN(C(=O)N3CCOc4ccccc43)CC2)cc1	21µM*	?	-10%	?	-12%	-18
Cc1cc(C)n(-c2cc(C(=O)O)cc(C(=O)O)c2)n1	-3%	5%	1%	4%	5%	1
CCN1C(=O)[C@H]2[C@@H](c3ccc(-c4ccc(F)cc4)c(OC)c3)N[C@@](Cc3ccccc3)(C(=O)OC)[C@H]2C1=O	-18%	-7%	5%	-12%	3%	-62*
CCCS(=O)(=O)NC(=O)C1(C)CCCN(C(=O)c2ccccc2F)C1 (stereo not drawn)	-1%	-1%	10%	nt	24%	-71*
CC(Sc1nnc(C2CC2)n1C)C(=O)Nc1ccc(N2CCOCC2)cc1 (stereo not drawn)	-1%	-5%	1%	0%	-3%	-3
COc1cccc(N2CCN(C(=O)c3cccn4c(=O)c5c(C)c(C)sc5nc34)CC2)c1	-20%	?	21%	-14%	22%	55
O=C1C(c2ccc(F)cc2)N(Cc2ccc3c(c2)OCO3)C(=O)CN1C1CCCCC1 (stereo not drawn)	?	-24%	-16%	-5%	-11%	-6
CCN1CCN(Cc2ccc(NC(=O)c3cc(NC(=O)C(=O)c4c[nH]c5ccccc45)cc(OC)c3)cc2C(F)(F)F)CC1	23µM*	21µM*	?	27%	16µM*	-80*
COc1cc(OC)c(N(C)C(=O)c2cn(C3CCCC3)c(=O)c3c2c2ccccc2n3C)cc1Cl	10µM*	8.2µM*	nt	nt	nt	nt
CC(=O)c1cn(CC(=O)Nc2ccc(C)cc2C)c2ccccc12	5.2µM*	5.8µM*	-16%	?	-4%	6
Cc1cc(S(=O)(=O)Nc2cc3c(cc2N2CCOCC2)n(C)c(=O)c(=O)n3C)ccc1F	-15%	-26%	nt	nt	nt	nt
OCCNc1nc(NCc2ccccc2)c2ccccc2n1	?	?	?	-17%	?	-99*
Cn1nccc1/C=C(/C#N)S(=O)(=O)c1ccccc1	23µM*	?	9%	-4%	3%	4
COC(=O)c1cc2sccc2n1Cc1nc(-c2ccc(C)cc2)oc1C	-8%	-4%	nt	nt	nt	nt
C/C(=N\NC(=O)c1cccc2ccccc12)c1ccccn1	1.2µM*	1.5µM*	?	?	?	-107*
CCC(C)(C)c1ccc(Oc2ccc(N)cc2)cc1	-11%	?	?	-2%	16µM*	-12
CCCCCCNC(=O)CCCCCNS(=O)(=O)c1ccc(OC)cc1	18µM*	?	-2%	-11%	-3%	-24
CCn1c(C)nc2cc(S(=O)(=O)N3CCCCC3)ccc21	?	?	-7%	18µM*	-6%	5
Fc1ccc(-c2nc3c4ccccc4ccn3c2Cc2ccccc2)cc1	-13%	?	-2%	nt	4%	21
O=C(Nc1cccc(O)c1)c1cccc(NC(=O)c2cccs2)c1	-28%	-21%	?	15%	?	-1
SMILES	TDP1 cell CPT	DT40 TDP1 no CPT	HT1080 IDH1KD tx	ELG1 repair inh	HT1080NT lethal	IL-1B inflam inh
COc1cccc(C2C3CN(C)CC=C3C(C#N)=C(N)C2(C#N)C#N)c1OC (stereo not drawn)	-12%	-16%	-4%	-8%	1%	-19
Cc1ccnc(NC(=O)c2ccc(Cl)c(S(=O)(=O)N3CCCC3)c2)c1	?	?	-5%	21%	-27%	-3
COCC(=O)N1CCCC(C(=O)c2ccc(-c3ccccc3)c(F)c2)C1 (stereo not drawn)	21µM*	15µM*	-12%	6%	-9%	27
CN(C)c1ncc2nc(CCc3ccccc3)c(=O)n(CCc3ccccc3)c2n1	-5%	6%	nt	nt	nt	nt
CCN(CC)/C(N)=N/c1nc(C)cc(C)n1	6%	2%	-1%	2%	3%	38
CCN(CC)CCCNc1cc(-c2ccccc2)nc(C)n1	3%	3%	nt	nt	nt	nt
O=C(O)CNc1ccccc1C(=O)O	3%	-2%	7%	21µM*	7%	-2
Nc1nc(-c2ccc(NC(=O)c3ccco3)cc2)cs1	1%	?	16µM*	?	7.3µM*	2
CC1CCc2c(nc3nc[nH]n3c2=O)C1 (stereo not drawn)	3%	-5%	15%	?	12%	9
OCC1C2c3ccccc3C(c3ccccc32)C1CO (stereo not drawn)	-1%	?	26%	-1%	4%	nt
COc1ccccc1CNC(=O)C1CCN(c2ncnc3c2nc2n3CCCCC2)CC1	?	23µM*!	-14%	?	-3%	-10
COc1ccc(/C=C/C(=O)C2(O)CCCCC2)cc1OC	?	?	?	-7%	?	-91*
